From PubChem BioAssay (NCATS)
Records with an inconclusive call do not appear. Activity calls are given as the source filed them. Calls follow the shape of the dose curve; as a rule, active = well fitted inhibition curve with a large enough effect; inconclusive = small, poorly fitted or top-dose-only effect; inactive = flat fitted curve, though single readings scatter.

Key:
Experiment in all cases: qHTS profiling for inhibitors of Plasmodium falciparum proliferation (AID 504749); also: nearly all actives have a fitted effect of over 60% in size
Settings in all cases: P. falciparum in erythrocytes, SYBR Green DNA, 72 h; series mostly up to 28.7 µM
CP260 = test system: CP260
Summary of the method: (§1)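 P. falciparum-infected erythrocytes (0.3% parasitemia, 2.5% hematocrit final) were exposed to compounds for 72 h at 37 C in 5% CO2, then lysed with SYBR Green buffer overnight at room temperature; parasite DNA fluorescence was normalized to artemisinin and DMSO controls.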

CP262 = test system: CP262
Summary of the method: as §1

CP265 = test system: CP265
Summary of the method: as §1

CP266 = test system: CP266
Summary of the method: as §1

CP268 = test system: CP268
Summary of the method: as §1

CP269 = test system: CP269
Summary of the method: as §1

CP286 = test system: CP286
Summary of the method: as §1

CP291 = test system: CP291
Summary of the method: as §1

CP297 = test system: CP297
Summary of the method: as §1

CP305 = test system: CP305
Summary of the method: as §1

CP315 = test system: CP315
Summary of the method: as §1

CP325 = test system: CP325
Summary of the method: as §1

CP329 = test system: CP329
Summary of the method: as §1

DFO2036 = test system: DFO2036
Summary of the method: as §1

DIV14 = test system: DIV14
Summary of the method: as §1

DIV17 = test system: DIV17
Summary of the method: as §1

DIV30 = test system: DIV30
Summary of the method: as §1

FAB9 = test system: FAB9
Summary of the method: as §1

GB4 = test system: GB4
Summary of the method: as §1

HB3 = test system: HB3
Summary of the method: as §1

ICS = test system: ICS
Summary of the method: as §1

JCK = test system: JCK
Summary of the method: as §1

N140 = test system: N140
Summary of the method: as §1

P93_24 = test system: P93_24
Summary of the method: as §1

P94_40 = test system: P94_40
Summary of the method: as §1

PAD = test system: PAD
Summary of the method: as §1

PC15 = test system: PC15
Summary of the method: as §1

PC26 = test system: PC26
Summary of the method: as §1

PC49 = test system: PC49
Summary of the method: as §1

SC27B = test system: SC27B
Summary of the method: as §1

TAB109 = test system: TAB109
Summary of the method: as §1

TAB165 = test system: TAB165
Summary of the method: as §1

W2 = test system: W2
Summary of the method: as §1

Measured: Potency

C[N+]1(C)C2CC[C@H]1CC(OC(=O)[C@@H](CO)c1ccccc1)C2 (stereo partly drawn)
inactive: all assays above
